The source of these data is PubChem BioAssay (NCI).

About 83,000 compounds went through this panel and 20% of them were active in at least one assay; those are over-represented in the sample as a whole.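 48-hour exposure, single concentration, 96-well plates; percent growth endpoint where 0 means no net growth. Active: below 10.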 Calls of active or inactive are those of the source.

The test deals with M14 melanoma. The experiment in a line: NCI-60 one-dose screen, 48 h (100 = growth as untreated, 0 = no growth, -100 = all killed). Particulars: 10 µM.
With `Cc1ccc(-c2nc3ccc(C(=O)N=Nc4c(O)[nH]c5ccc(Br)cc45)cc3[nH]2)cc1`, the growth was 55.8% (inactive).

Take `CCCCCc1ccc(S(=O)(=O)Nc2cc(-c3csc(N(C)C(C)=O)n3)ccc2N2CCN(C)CC2)cc1`: the growth is 28.3% (inactive). The result for `Cc1ccc(NC(=O)NCn2c(=O)[nH]c3ccccc3c2=O)cc1` reads 79.2% (inactive); that for `Cc1ccc(C(=O)NCCCNc2nc(Nc3ccc(N4CCN(C)CC4)cc3)nc3ccsc23)cc1`, -7.88% (active); that for `CNC(=O)c1cccc(N2CCc3c2ccc(NC(=O)Nc2ccc(N4CCN(C)CC4)c(C(F)(F)F)c2)c3F)c1`, -93.3% (active). In the case of `COC1CC(Cn2cc(COc3ccc4ccc(=O)oc4c3)nn2)C(OCc2ccccc2)C(OCc2ccccc2)C1OCc1ccccc1` (stereo not drawn) it was 102% (inactive); in that of `Cc1ccc(NC(=O)c2ccc(-n3c(=O)[nH]c4ccccc4c3=O)cc2)cc1`, 101% (inactive).

As for `O=C(Cn1cc(CSc2nnc3oc4ccccc4n23)nn1)Nc1ccc(Br)cc1`, the growth was 98.8% (inactive). The result for `NC(=Nc1ccc(OCCCCCCCCn2ccnn2)cc1)c1ccccc1` reads 18.4% (inactive); that for `C=C(C)[C@@H]1CC[C@]2(C)[C@H](CC=C3[C@@H]4CC(C)(C)CC[C@]4(C(=O)N4CCOCC4)CC[C@]32C)[C@@]1(C)CCCN`, -80% (active). The result for `CC(=C(c1ccc(OCCN2CCCCC2)cc1)c1ccc(OCCN2CCCCC2)cc1)c1ccccc1` reads -47.2% (active); that for `CN1CCN(c2ccc(Nc3nc(NCCCNC(=O)c4ccccc4)c4sccc4n3)cc2)CC1`, 38.6% (inactive); that for `COc1cccc(C(N)=Nc2ccc(OCCCCCCn3cncn3)cc2)c1`, 9.26% (active).

For `O=C(CS(=O)(=O)c1oc(-c2ccc(Cl)cc2)nc1S(=O)(=O)c1ccccc1)N1CCCC1`, the growth is -31.5% (active). Regarding `CC1(C)CC[C@]2(C(=O)N3CCOCC3)CC[C@]3(C)C(=CC[C@@H]4[C@@]5(C)CC[C@H](NCO)C(C)(C)[C@@H]5CC[C@]43C)[C@H]2C1`, the growth was -84.6% (active). `CC(=O)NCC1=C(C)C=C2C(=O)[C@](C)(O)C3(CC3)C(C)=C21`: the growth was -69.1% (active).

Regarding `C#Cc1ccc(S(=O)(=O)Nc2cccc(-c3csc(NC(C)=O)n3)c2)cc1`, the growth was 92.4% (inactive). In the case of `C=C[C@H]1[C@H](O[C@@H]2OC(CO)[C@@H](O)[C@H](O)C2OC(=O)c2c(O)cc(O)cc2-c2cccc(O)c2)OC=C2C(=O)OCC[C@H]21` (stereo partly drawn) it was 101% (inactive); in that of `O=C(c1ccc(-n2c(=O)[nH]c3ccccc3c2=O)cc1)N1CCOCC1`, 99.3% (inactive).

On to `CCN(CC)CCOc1ccc(C(=C(C)c2ccccc2)c2ccc(OCCN(CC)CC)cc2)cc1`, for which the growth is -53.5% (active). In the case of `CNC(=O)c1cc(-c2ccc(NC(=O)Nc3ccc(C)cc3)cc2)nc2cccnc12` it was 116% (inactive); in that of `O=C(Cn1cc(CSc2nnc3oc4ccccc4n23)nn1)Nc1cccc(Cl)c1`, 87.8% (inactive).

On to `CC1(C)CC[C@]2(C(=O)NCCCNCCCCNCCCN)CC[C@]3(C)C(=CC[C@@H]4[C@@]5(C)Cc6c([nH]c7ccccc67)C(C)(C)[C@@H]5CC[C@]43C)[C@H]2C1`, for which the growth is 59.7% (inactive). `CCC(C)S(=O)(=O)c1oc(-c2ccc(C)cc2)nc1S(=O)(=O)c1ccccc1` (stereo not drawn): the growth is -42% (active). In the case of `CC(=O)Nc1nc(-c2ccc(N3CCN(C)CC3)c(NS(=O)(=O)c3cccc4c(N(C)C)cccc34)c2)cs1` it was -57.5% (active); in that of `N[C@@H](CSSC[C@H](N)C(=O)Nc1ccc(OCC2CCCC2)cc1)C(=O)Nc1ccc(OCC2CCCC2)cc1`, -74.5% (active); in that of `O=C(Nc1ccncc1)c1ccc(-n2c(=O)[nH]c3ccccc3c2=O)cc1`, 97.4% (inactive). For the molecule `CN1CCN(c2ccc(Nc3nc(NCCCNC(=O)c4ccc(F)cc4)c4sccc4n3)cc2)CC1`, the growth is -7% (active). The result for `CC1(C)CC[C@]2(C(=O)O)CC[C@]3(C)C(=CC[C@@H]4[C@@]5(C)C/C(=C/c6ccncc6)[C@H](O)C(C)(C)[C@@H]5CC[C@]43C)[C@@H]2C1` reads 61.6% (inactive); that for `Cc1cc2c(c(O)c1Br)-c1ncoc1C(=O)[C@]1(C)CC[C@H](C(C)C)[C@H]21`, 18.9% (inactive). In the case of `Cc1ccc(/C=C(\C#N)n2nnc3c(F)cccc32)cc1`, the growth is 36.6% (inactive). Regarding `Cc1cc(C)nc(SCC(=O)Nc2ccc(S(N)(=O)=O)cc2)n1`, the growth is 114% (inactive).

For the molecule `COc1ccc(-c2nc(S(=O)(=O)c3ccc(C)cc3)c(S(=O)(=O)CC(=O)N(C)Cc3ccccc3)o2)cc1`, the growth is 35.7% (inactive).

With `O=c1[nH][nH]c(Nc2ccccc2)c1N=Nc1ccc(F)cc1`, the growth was 107% (inactive).

With `CN1CCN(c2ccc(Nc3nc(NCCCNC(=O)C4CCCCC4)c4sccc4n3)cc2)CC1`, the growth is -8.5% (active).

As to `COc1ccc(-c2nc(S(=O)(=O)c3ccccc3)c(S(C)(=O)=O)o2)cc1`, the growth was -24% (active). The result for `c1ccc(C(=C(c2ccc(OCCN3CCCCC3)cc2)c2ccc(OCCN3CCCCC3)cc2)C2CCCC2)cc1` reads -44.4% (active); that for `COc1ccc(C(C)=C(c2ccc(OCCCN(C)C)cc2)c2ccc(OCCCN(C)C)cc2)cc1`, -79.8% (active).
